Sampled rows, rich in hits. Any-hit rate of the full collection: about 15%.
DT40 TDP1 no CPT: qHTS for Inhibitors of human tyrosyl-DNA phosphodiesterase 1 (TDP1): qHTS in cells in absence of CPT. AID 686978, 2013. Potency, µM (doses to about 46.2 µM), without a hit: at the highest dose activity change, negative = growth inhibition, most hits filed as inhibitors. DT40 Tdp1-/- hTDP1 cells, no CPT, ATP luminescence, 48 h. actives 15% (n = 420,000); note: nearly all actives have a fitted effect of over 55% in size
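No-CPT arm: Tdp1-/-;hTDP1 DT40 cells (400/well) plus compounds, incubated ≥48 hr at 37 °C. Readout CellTiter-Glo luminescence.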
VP16 counter: counter-screen for ROR gamma inhibitors: Gal4-VP16 reporter | Potency, µM (top dose mostly 53.6 µM), inactives show at the highest dose activity, negative = inhibition, most hits filed as inhibitors | Drosophila S2 Gal4-VP16 UAS-luciferase, luminescence, 20 h | actives 3.5% (n = 310,000);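 note: Gal4-VP16 expression switched on by copper sulfate through the metallothionein promoter; nearly all actives have a fitted effect of over 50% in size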
12-LOX inh: blocks human arachidonate 12S-lipoxygenase; purified 12hLO, xylenol orange hydroperoxide absorbance; AID 1671190; Potency, µM (doses to about 108 µM), for the others: at the highest dose activity change, negative = inhibition, most hits filed as inhibitors; P18054; actives 1.1% (n = 580,000)
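Hydroperoxide product was detected by ferrous iron/xylenol orange as the 573 to 405 nm absorbance ratio. Arachidonic acid at 40 uM (final) was turned over for 30 min at room temperature by 150 nM human 12hLO, pH 7.0 Hepes buffer, after 15 min compound preincubation.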
ELG1 DNA repair: ELG1-dependent DNA repair inhibition | actives 2.3% (n = 330,000) | AID 504467 | Potency, µM (highest dose often 46.1 µM), without a hit: at the top dose activity change, negative = inhibition, usual class: inhibitors | HEK293T ELG1-luciferase reporter, luminescence, 16 h; DNA damage induced by 5-fluorouridine; note: nearly all actives have a fitted effect of over 55% in size
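Cells (2,000 per well) received 5-fluorouridine plus test compound or DMSO and were incubated 16 hr at 37 °C, 5% CO2. Luciferase activity was read by luminescence 30 min after ONE-Glo addition; signal suppression marked inhibition of damage-induced ELG1 function.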
TDP1 cell CPT: DT40-hTDP1 cell growth loss with CPT | chicken DT40 Tdp1-/-;hTDP1 cells + 20 nM CPT, ATP luminescence, 48 h | Potency, µM (highest dose often 46.2 µM), for inactives: at the highest dose activity change, negative = growth inhibition, actives largely listed as inhibitors | actives 12% (n = 420,000) | AID 686979; note: nearly all actives have a fitted effect of over 55% in size
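Chicken DT40 Tdp1-/- cells complemented with human TDP1, 400 cells/well, exposed to compounds plus 20 nM camptothecin for at least 48 h at 37 C; viability read as ATP content by CellTiter-Glo luminescence.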
RORg inh: ROR gamma (mouse) transcription inhibition; Drosophila S2 Gal4-RORgamma UAS-luciferase reporter, 20 h; Potency, µM (doses to about 53.6 µM), for the others: top-dose activity change, negative = inhibition, actives largely listed as inhibitors; actives 5.4% (n = 310,000); note: nearly all actives have a fitted effect of over 60% in size
Target sequence (P51450 whole entry, looked up, the tested form may be a part): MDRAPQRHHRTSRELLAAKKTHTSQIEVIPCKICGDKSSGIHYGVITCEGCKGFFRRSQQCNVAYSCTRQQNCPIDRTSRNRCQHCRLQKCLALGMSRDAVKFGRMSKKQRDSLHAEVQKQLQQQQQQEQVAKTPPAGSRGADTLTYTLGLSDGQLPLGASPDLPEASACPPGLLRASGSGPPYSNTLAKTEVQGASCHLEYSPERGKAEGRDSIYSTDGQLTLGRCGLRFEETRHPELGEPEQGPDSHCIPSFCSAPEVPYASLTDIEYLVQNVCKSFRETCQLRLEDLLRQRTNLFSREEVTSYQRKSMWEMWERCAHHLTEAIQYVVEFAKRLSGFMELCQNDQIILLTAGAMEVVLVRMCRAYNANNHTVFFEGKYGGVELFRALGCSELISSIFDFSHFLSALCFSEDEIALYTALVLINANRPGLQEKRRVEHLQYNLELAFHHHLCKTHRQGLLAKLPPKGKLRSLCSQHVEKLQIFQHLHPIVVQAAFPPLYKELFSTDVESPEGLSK
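Drosophila Schneider cells stably carrying a metallothionein-driven Gal4 DBD–ROR gamma fusion and a UAS-Photinus luciferase reporter were exposed to compound for 1 hr, then induced with copper sulfate (700 uM final) for 20 hr at ambient temperature before luminescence reading.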
Active calls of the source: *; ? = inconclusive; · = no result given; [ ] = dose if it differs, or a comment. Calls come from the whole dose curve; as a rule, active = well fitted curve in the direction sought with a large enough effect; inconclusive = small, poorly fitted or top-dose-only effect, or another doubt; inactive = no such curve, though single readings can be large; an effect the other way counts as inactive or inconclusive. % is set by controls: 0 for no effect and ±100 for the full control effect; potency is the fitted concentration of half-maximal effect.

SMILES | DT40 TDP1 no CPT | VP16 counter | 12-LOX inh | ELG1 DNA repair | TDP1 cell CPT | RORg inh
CCOc1ccc(-c2cc(-c3nc(-c4cc(OC)c(OC)c(OC)c4)no3)[nH]n2)cc1 | 9.2µM* | · | -16.7% | · | 9.2µM* | ·
COc1ccc(C)cc1NC1=C(Cl)C(=O)N(C2CCCCC2)C1=O | 11.6µM* | -4.5% | -0.1% | ? | ? | 26.9%
CC1CCN(C(=O)CSc2nc(-c3ccc(F)cc3)cc(C(F)(F)F)n2)CC1 | ? | · | 5.5% | · | 20.6µM* | ·
COc1ccccc1N1CCN(S(=O)(=O)c2ccccc2)CC1 | ? | · | -2.5% | ? | ? | -24.4%[0.365 µM]
Cc1cc(C(=O)N2CCCC(C(=O)c3ccc(Cl)cc3C)C2)no1 (configuration not stated) | 23.1µM* | 8.8% | 393.2% | ? | 18.4µM* | 24.6%
COC(=O)[C@]1(Cc2ccccc2)N[C@H](c2ccc(-c3cccc(Cl)c3)c(OC)c2)[C@@H]2C(=O)N(C)C(=O)[C@@H]21 | 10.3µM* | · | 39.8µM* | · | 13µM* | ·
CC(C)Nc1nc(Oc2cccc(Cl)c2Cl)cc(C(F)(F)F)n1 | ? | ? | ? | 0.3% | -22.2% | ?
CC(C)(C)c1ccc(Cn2nnc3c(=O)[nH]c(C4CCCN(C(=O)c5cccs5)C4)nc32)cc1 (configuration not stated) | ? | -0.9% | -27.3% | -5.7% | 16.4µM* | ?
Cc1cc(N/N=C/c2ccc(O)c(C)c2O)nc(-c2ccccc2O)n1 | 9.2µM* | -29.7% | -8.7% | 2.91µM* | 13µM* | -33.0%
Cc1ccc2c(C(=O)N3CCN(C4CCCCC4)CC3)cc(NC(=O)C(C)C)cc2n1 | · | · | 49.9% | · | · | ·
CCOc1ccc(Nc2nc(Cc3nnc(SCC(=O)NCc4ccco4)n3CC)cs2)cc1 | 13µM* | -28.7% | 4.2% | -17.0% | 13µM* | ?
Cc1ccc(-c2nc3ccccc3c(C(=O)NCc3cccs3)c2C)cc1 | ? | -7.0% | ? | ? | 20.6µM* | 14.6%
CCOc1cc(-c2noc(-c3ncn4c3COC(c3ccc(OC)cc3)C4)n2)ccc1OC (configuration not stated) | · | · | 34.7% | · | · | ·
Cc1cccc(C(=O)N2CCN(Cc3ccc(-c4cccc(F)c4)s3)CC2)n1 | · | · | 31.1% | · | · | ·
Cn1c(=O)c2c(nc(NCCCO)n2Cc2cccc(Cl)c2)n(C)c1=O | · | · | 6.6% | · | · | ·
CC(C)(C)c1coc([C@@H]2COCCN2Cc2ccc(Cl)cc2)n1 | · | · | 72.2%[176 µM] | · | · | ·
COC(=O)c1ccc(CNC(=O)c2nccnc2N)cc1 | · | · | -0.7% | · | · | ·
COc1ccc(CNCCC(c2ccc(OC(C)C)cc2)c2ccccc2OC)cc1 (configuration not stated) | 11.6µM* | ? | ? | -10.7% | 13µM* | ?
CCN(CC)C(=O)CSc1nc2c(sc(=S)n2-c2ccccc2)c(=O)n1-c1ccccc1OC | ? | -7.7% | 0.0% | ? | 9.2µM* | 26.1%
COc1ccc(-c2cnc(N)nc2-c2ccc(OCc3ccccc3F)cc2O)cc1OC | · | · | -13.1% | · | · | ·
Cc1cc(C)n(-c2cc(N3CCN(S(=O)(=O)c4ccc5ccccc5c4)CC3)ccc2[N+](=O)[O-])n1 | 9.2µM* | -4.9% | 0.0% | 12.0% | ? | 24.1%
COCCNC(=O)c1ccc(C2SCC(=O)N2CCc2ccccc2)cc1 (configuration not stated) | -1.6% | 27.1% | 1.9% | 17.6% | -23.1% | 41.9%
COc1ccccc1CCNC(=O)C(=O)NCC(c1ccco1)S(=O)(=O)c1ccc(C)cc1 (configuration not stated) | ? | · | ? | · | 20.6µM* | ·
CCOC(=O)C(C)Oc1ccc2c(=O)c(Oc3ccc(OCC)cc3)c(C)oc2c1 (configuration not stated) | · | · | 7.4% | · | · | ·
CSc1ccc(NC(C)=O)cc1 | · | · | -43.6% | · | · | ·
SMILES | DT40 TDP1 no CPT | VP16 counter | 12-LOX inh | ELG1 DNA repair | TDP1 cell CPT | RORg inh
O=c1[nH]c(Nc2ccc(F)cc2)cc2ccccc12 | ? | -1.7% | ? | ? | -26.4% | 0.8%
COCOCCn1cc(CN2CCS(=O)(=O)N(Cc3ccc(-c4ccc(Cl)cc4)cc3)C(CC(C)C)C2=O)nn1 (configuration not stated) | 23.1µM* | · | -11.0% | · | ? | ·
Oc1ccc(-c2[nH]ncc2-c2ccc(Br)cc2)c(O)c1 | ? | -9.1% | ? | ? | -19.2% | -18.1%
Cc1ccc(-c2nnnn2C2C/C(=N\NC(N)=S)C3OCC2O3)cc1 (configuration not stated) | 20.2% | ? | ? | 2.7% | 6.3% | 10µM*
Oc1ccc(C[C@@H]2CNCCN2CCc2cc(C(F)(F)F)cc(C(F)(F)F)c2)cc1 | ? | · | -21.4% | 13.3% | 23.1µM* | ·
O=C(Cc1ccc(F)cc1)N1CCC2(CC1)CCN(Cc1cccs1)c1ccccc1O2 | · | · | -5.0% | · | · | ·
CC(CN1CCOCC1)NS(=O)(=O)c1cc(F)cc(F)c1 (configuration not stated) | · | · | 28.0% | · | · | ·
CC(C)CNC(=S)NC(=O)c1ccc(Cl)cc1Cl | ? | 5.62µM* | -23.4% | ? | 13µM* | 7.08µM*
Nc1nnc(CC(=O)N/N=C/c2cc([N+](=O)[O-])cc(Br)c2O)s1 | 0.7% | 1.9%[10 µM] | 15.8µM* | -3.4% | -13.8% | -5.8%
O=C1NC2(CCCC2)C(=O)N1Cc1coc(-c2cccs2)n1 | · | · | 25.4% | · | · | ·
COc1ccccc1N1CCN(C(=O)C2CCC(Cn3c(=S)[nH]c4ccccc4c3=O)CC2)CC1 (configuration not stated) | ? | 5.01µM* | -10.2% | ? | 23.1µM* | 2.51µM*
CCCc1c(C(=O)NCCc2ccccc2)nnn1-c1ccc(C)cc1 | · | · | -9.3% | · | · | ·
COc1ccc(Cn2c3c(c(=O)n2Cc2ccccc2)CCN(C(=O)c2nc4ccccc4[nH]2)C3)cc1 | · | · | -18.9% | · | · | ·
COCCOc1ccc(C(F)(F)F)cc1NC(=O)COC(=O)c1cc([N+](=O)[O-])ccc1N1CCOCC1 | 23.1µM* | 6.6% | -6.3% | ? | 14.6µM* | 1.9%
COc1cc2oc(=O)c(CC(=O)N3CCCC3)c(C)c2cc1OC | · | · | -1.3% | · | · | ·
CN1CCN(c2ncnc3sc4c(c23)CCNC4)CC1 | · | · | 166.0% | · | · | ·

Screens (PubChem BioAssay)
